Rows were chosen to be rich in hits. Some 5.1% of all compounds tested hit in one or more screens of this group.
CRFR2-BP antag: antagonists of CRF-binding protein/CRF-R2 receptor complex; inhibition, % at 11.8 µM; hit rate 0.59% among 350,000; AID 588475; HEK293 CRF-R2/CRF-BP, CRF-induced calcium fluorescence;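 active = inhibition of the ligand-induced calcium signal above about 50% at the single tested concentration, limit read from the data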
MPTP block: inhibitors of mitochondrial permeability transition pore; isolated mouse mitochondria, Ca2+ swelling absorbance, 30 min; inhibition, % at 10 µM; hit rate 1.4% among 360,000; AID 602449;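 active = inhibition of 50% or more, scaled per plate between neutral and stimulator controls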;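 also: 0% = DMSO wells given calcium and 100% = 1 mM EGTA wells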
CRFR2-BP ag: CRF-BP/CRF-R2 complex agonism; hit rate 0.46% among 350,000; AID 588473; activation, % at 13.2 µM; HEK293 CRF-R2/CRF-BP, calcium dye fluorescence (FLIPR); percent of saturating CRF peptide response;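 active = activation of at least 50%, plus an integration ratio under a set limit after plate pattern correction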;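 also: plate controls were neutral control wells without compound for no effect and CRF at EC100 for full effect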
TMEM16A act: activators or potentiators of mouse TMEM16A chloride channel; hit rate 0.3% among 340,000; Q8BHY3; AID 623877; HEK293 TMEM16A/YFP-H148Q/I152L, iodide quench fluorescence; stronger effect = lower value; B-score at 10 µM;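 active = fluorescence-ratio B-score plate-corrected deviation score at least 3 library SD below zero, with starting fluorescence score within 5 deviations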;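 also: channel opened by trigger with iodide after compound preincubation; score built on the fluorescence ratio of max minus min over baseline; more negative score means more quench and so TMEM16A activation or potentiation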
TMEM16A inh: inhibitors of mouse TMEM16A calcium-activated chloride channel; AID 588511; hit rate 1.2% among 310,000; normalized B-score (activity score, 25-100; higher = stronger inhibition) at 10 µM; HEK293 TMEM16A/YFP iodide influx fluorescence, ionomycin;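 active = ratio plate-corrected score three or more library SD toward inhibition, starting fluorescence score within five deviations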;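 also: score derived from kinetic fluorescence span divided by baseline fluorescence per well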
GRIN3A LBD mod: modulates the human NR3A ligand-binding domain; AID 1259313; hit rate 2.5% among 340,000; Tm shift relative to glycine control, % at 25 µM; NR3A LBD differential scanning fluorimetry, Tm shift; 0% = protein alone, 100% = glycine-bound protein;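 active = melting temperature shift of at least 10% of the positive control shift, at one fixed dose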
The depositor's hits bear a star.

O=c1[nH]c(C2CCN(S(=O)(=O)c3cccc(C(F)(F)F)c3)CC2)nc2c1nnn2Cc1cccc(F)c1 was read as CRFR2-BP antag 2, MPTP block 0, CRFR2-BP ag 1, TMEM16A act inactive, TMEM16A inh inactive and GRIN3A LBD mod 16*.
For COc1ccc(C2NC(=O)CS2)cc1OC (configuration not stated) the results were CRFR2-BP antag 15, MPTP block -2, CRFR2-BP ag 0, TMEM16A act inactive, TMEM16A inh inactive and GRIN3A LBD mod -1.
COC(=O)CN1C(=O)S/C(=C/c2ccc(N3CCCCC3)o2)C1=O was read as CRFR2-BP antag -30, MPTP block 5, CRFR2-BP ag 57*, TMEM16A act inactive, TMEM16A inh inactive and GRIN3A LBD mod -1.
`CC1C=CC=CC=CC=CC=CC=CC=CC(OC2OC(C)C(O)C(N)C2O)CC2OC(O)(CC(O)CC(O)C(O)CCC(O)CC(O)CC(=O)OC(C)C(C)C1O)CC(O)C2C(=O)O` (configuration not stated) gave CRFR2-BP antag 2, MPTP block 1, CRFR2-BP ag 11, TMEM16A act inactive and GRIN3A LBD mod -1.
COc1ccccc1N1CCN(C(=O)c2ccc(-c3nc4ccccc4s3)o2)CC1 was read as CRFR2-BP antag -4, MPTP block -2, CRFR2-BP ag -1, TMEM16A act inactive and GRIN3A LBD mod -2.
`COc1ccc(/C=C/C(=O)NCC(=O)N/N=C(/C)c2ccco2)cc1` gave CRFR2-BP antag 3, MPTP block -1, CRFR2-BP ag 0, TMEM16A act inactive, TMEM16A inh inactive and GRIN3A LBD mod 14*.
Screening COC(=O)NC(=S)Nc1ccc(Oc2ccc(Cl)cc2)c(Cl)c1 returned CRFR2-BP antag 9, MPTP block 3, CRFR2-BP ag -1, TMEM16A act inactive, TMEM16A inh inactive and GRIN3A LBD mod -4.
CC(NS(=O)(=O)CCNC(=O)c1ccccc1)c1ccccc1 (configuration not stated) was read as CRFR2-BP antag -7, MPTP block -2, CRFR2-BP ag -1, TMEM16A act inactive, TMEM16A inh inactive and GRIN3A LBD mod 2.
For COc1ccc(Nc2nc(CC(C)=O)ns2)cc1 the results were CRFR2-BP antag 8, MPTP block 0, CRFR2-BP ag -1, TMEM16A act -16*, TMEM16A inh inactive and GRIN3A LBD mod -1.
`Cc1cnc2cc(Cl)c(Cl)cc2n1` gave CRFR2-BP antag 16, MPTP block 0, CRFR2-BP ag -1, TMEM16A act inactive, TMEM16A inh inactive and GRIN3A LBD mod 579*.
Screening Cc1cc(NC(=O)c2ccc3[nH]c(C)c(C)c3c2)ccn1 returned CRFR2-BP antag 13, MPTP block 0, CRFR2-BP ag -1, TMEM16A act inactive, TMEM16A inh inactive and GRIN3A LBD mod 12*.
For CCOc1ccc(CCN2C(=S)N([C@@H](CC(C)C)CN3CCCC3CN3C(=S)NC[C@@H]3Cc3ccc(O)cc3)C[C@@H]2CC(C)C)cc1 (some centres not stated) the results were CRFR2-BP antag -1, MPTP block 1, CRFR2-BP ag -1 and GRIN3A LBD mod 12*.
`COc1ccc(-c2csc(Nc3ccccn3)n2)cc1OC` gave CRFR2-BP antag 10, MPTP block 0, CRFR2-BP ag -2, TMEM16A act inactive, TMEM16A inh 25* and GRIN3A LBD mod -6.
Screening Cc1ccc(-c2nnc(N3CCN(C(=O)COc4cccc(C)c4)CC3)c3ccccc23)cc1 returned CRFR2-BP antag 6, MPTP block 26, CRFR2-BP ag 0, TMEM16A act inactive, TMEM16A inh inactive and GRIN3A LBD mod -1.
For Cc1cccc(NC(=O)c2oc(=O)c3ccccc3c2-c2ccccc2)c1C the results were CRFR2-BP antag -24, MPTP block 8, CRFR2-BP ag 0, TMEM16A act inactive, TMEM16A inh inactive and GRIN3A LBD mod 16*.
`CCSc1nnc(NC(=O)CSc2nccn2-c2cc(C)cc(C)c2)s1` gave CRFR2-BP antag 12, CRFR2-BP ag -2, TMEM16A inh inactive and GRIN3A LBD mod -3.
Screening CC(NC(=O)Nc1ccccc1Cl)c1ccc2c(c1)OCO2 (configuration not stated) returned CRFR2-BP antag 15, MPTP block 1, CRFR2-BP ag 2, TMEM16A act inactive, TMEM16A inh inactive and GRIN3A LBD mod 0.
